Screening results: PubChem BioAssay, Pan Lab, Icahn School of Medicine at Mount Sinai
Shown is part of a subset that was picked to be rich in hits.
RBX1-CUL1 inh: inhibitors of human ROC1-CUL1 ubiquitin ligase activity. hit rate 0.6% among 140,000. inhibition, % at 10 µM. in vitro K48 di-Ub FRET, acceptor:donor ratio, 45 min; in the data active means inhibition above about 25%
Target sequence (P62877 whole entry, looked up): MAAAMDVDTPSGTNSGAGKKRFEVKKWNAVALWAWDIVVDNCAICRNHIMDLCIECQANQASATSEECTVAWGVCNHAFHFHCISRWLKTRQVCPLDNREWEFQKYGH
Target sequence (Q13616 whole entry, looked up): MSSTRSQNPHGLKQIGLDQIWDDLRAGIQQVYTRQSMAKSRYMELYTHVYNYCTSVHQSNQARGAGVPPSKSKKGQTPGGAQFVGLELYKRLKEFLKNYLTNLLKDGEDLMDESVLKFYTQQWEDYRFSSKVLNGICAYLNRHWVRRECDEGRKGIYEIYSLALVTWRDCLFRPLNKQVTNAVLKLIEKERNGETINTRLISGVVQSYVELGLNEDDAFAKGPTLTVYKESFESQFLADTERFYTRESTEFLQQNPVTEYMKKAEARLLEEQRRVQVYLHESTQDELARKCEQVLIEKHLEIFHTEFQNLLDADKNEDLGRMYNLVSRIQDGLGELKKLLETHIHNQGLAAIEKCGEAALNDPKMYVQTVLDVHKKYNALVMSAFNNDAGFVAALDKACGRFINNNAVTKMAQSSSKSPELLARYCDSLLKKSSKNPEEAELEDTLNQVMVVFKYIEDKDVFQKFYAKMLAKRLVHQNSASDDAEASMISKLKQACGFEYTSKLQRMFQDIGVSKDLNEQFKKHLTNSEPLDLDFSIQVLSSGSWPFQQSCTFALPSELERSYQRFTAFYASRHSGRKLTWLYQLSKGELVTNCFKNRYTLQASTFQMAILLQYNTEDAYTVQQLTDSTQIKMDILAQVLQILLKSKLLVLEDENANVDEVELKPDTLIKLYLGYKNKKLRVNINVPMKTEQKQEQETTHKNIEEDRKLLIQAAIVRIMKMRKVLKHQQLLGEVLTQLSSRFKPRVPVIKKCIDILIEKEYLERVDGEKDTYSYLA
Of the large screens only hits and unclear results are named; the others gave an inactive call.

CCCCCCNC(=O)CSC1=N/C(=C\c2ccccc2F)C(=O)N1c1ccccc1	none
C=CCSc1nnc(CSc2nc3ccccc3c(=O)n2CC=C)n1-c1ccccc1	none
CCCCCCCCCCCC[n+]1ccc(/C=C/c2ccc(N(C)C)cc2)cc1	RBX1-CUL1 inh 62
CN(C)C1(CNC(=O)c2ccc(C3CCCN3)s2)CCCCC1 (stereo not given)	none
CCCC1=NN(c2ccccc2)C2Oc3c(OC)cccc3C(c3cn(-c4ccccc4)nc3CCC)C12 (stereo not given)	RBX1-CUL1 inh 55.9
Cc1ccc(C)c(NC(=S)NC(=O)c2ccccc2Cl)c1	none
COc1cc(C(c2c(C)[nH]n(-c3ccccc3)c2=O)c2c(C)[nH]n(-c3ccccc3)c2=O)ccc1C	none
CCCCN1C(=O)C(=O)N(c2ccccc2)C1=S	none
CCOc1c(Br)cc(C2NC(=S)NC(C)=C2C(=O)Nc2ccccc2)cc1OC (stereo not given)	none
CCOc1ccc(N=C2S/C(=C\c3cccs3)C(=O)N2CC)cc1	none
CC(C)C(=O)Nc1nc2ccccc2s1	none
O=C(Nc1nc2ccccc2s1)C(C(F)(F)F)C(F)(F)F	RBX1-CUL1 inh 74.2
Cc1cc(F)ccc1NC(=O)c1sc2nc3c(cc2c1N)CN(C)CC3	none
Cc1cc(C)c2nc(-c3cccc(Cl)c3)cc(C(=O)O)c2c1	none
O=C1C=CC2(c3ccccc3-c3ccccc32)S(=O)(=O)C1	RBX1-CUL1 inh 61
CC1(C)CC(=O)C(C2(O)C(=O)c3ccccc3C2=O)C(=O)C1	none
Cc1ccc(-c2[nH]nc3c2C(c2ccc(Cl)cc2)C(C#N)C(=N)O3)cc1 (stereo not given)	none
C1=C(CCNCc2ccccn2)CCCC1	none
O=C(NNC(=O)c1cc2cc(Br)ccc2oc1=O)c1ccc(O)cc1O	RBX1-CUL1 inh 44
COc1cc(-c2[nH]ncc2CN(CC2CCC(=O)N2)C(C)C)cc(OC)c1OC (stereo not given)	none
O=S(=O)(Nc1ccc(NS(=O)(=O)c2cccs2)cc1)c1cccs1	none
Cc1ccc(-c2[nH]nc3c2C(c2ccc4c(c2)OCO4)C(C#N)C(=N)O3)cc1 (stereo not given)	none
CC1=C(c2ccccc2)N(c2ccccc2)C(=O)C(S(=O)(=O)c2ccccc2)C1=O (stereo not given)	none
Cc1ccc([C@@H]2Nc3c(ccc(C(=O)O)c3C)[C@@H]3C=CC[C@@H]32)cc1	RBX1-CUL1 inh 97.2
CCOc1cc(/C=C2\C(=O)NN(c3ccccc3)C2=O)cc(Br)c1OCc1c(Cl)cccc1Cl	RBX1-CUL1 inh 28
Fc1ccc(-c2cn3cc(Cl)ccc3n2)cc1	none
Cc1ccc(NC(=O)/C=C/c2ccc(C)o2)c(Br)c1	RBX1-CUL1 inh 63
O=C1C=CC(Br)=CC(C(=O)/C=C/c2ccc(Cl)cc2)C1=O (stereo not given)	none
COc1ccc(S(=O)(=O)Oc2ccc(O)c(C(C)(C)C)c2)cc1	none
Cc1ccc(/C=C2\C(=O)Nc3ccc(Br)cc32)cc1C	none
CCCCc1ccc(NC(=S)N2CCC(C(N)=O)CC2)cc1	none
Nc1ccccc1C(=O)Nc1cccc(Cl)c1	none
Cc1ccc2oc(-c3ccc(Cl)c(NC(=O)c4cc([N+](=O)[O-])c(C)c([N+](=O)[O-])c4)c3)nc2c1	none
CSc1ccc(Cl)c(C(=O)Nc2ccccc2C(=O)NCCOc2ccccc2)c1	none
COc1cc(C2C3=C(CCCC3=O)N(CC(=O)O)C3=C2C(=O)CCC3)ccc1OCc1ccc(C)cc1	none
CCOc1cc(C2C(C(=O)c3cc4ccccc4o3)C(=O)C(=O)N2c2nnc(SCc3ccccc3)s2)ccc1O (stereo not given)	RBX1-CUL1 inh 65.4
CCCCN1C(=O)C(=Cc2cccs2)C(=O)N(CCCC)C1=S	none
CN(C)c1ccc(-n2cccc2/C=C2\C(=O)NC(=S)N(c3ccc(Br)cc3)C2=O)cc1	none
Cc1cc(C(=O)N2CCC(C3CCN(Cc4cccnc4)CC3)C2)nn1C (stereo not given)	none
Cc1cccnc1CN1CCN(Cc2cnc(S(C)(=O)=O)n2CC(C)C)CC1	none
Cc1ccc(NC(=O)c2ccc(Cl)cc2Cl)c(S(=O)(=O)O)c1	RBX1-CUL1 inh 96.5
N#C/C(=C\c1ccc(F)cc1)S(=O)(=O)c1ccccc1	none
Cc1ccc(S(=O)(=O)Oc2cccc(/C=C3/C(=N)N4N=C(CC(C)C)SC4=NC3=O)c2)cc1	none
O=C(N/N=C\c1ccco1)c1n[nH]c2c1CCC2	none
N#Cc1nc(N2CCOCC2)nc(N2CCOCC2)n1	none
CC1(N2CCCCC2)C(=O)c2ccccc2C1=O	none
C=CCN1C(=O)/C(=C/c2c(OCc3ccccc3C#N)ccc3ccccc23)C(=O)NC1=S	none
CC(C)CCNCc1ccc(-c2cccc(C(=O)O)c2)o1	none
CC1=NC(=S)C(C#N)=C(C(F)(F)F)C1	none
CC(C)(C)C1CCC(=O)[C@](C)(O)C1 (stereo not given in full)	none
COc1ccc(-c2nnc(CCCOc3ccc(Cl)cc3Cl)o2)cc1	none
NS(=O)(=O)c1ccc(NCc2ccccc2OCc2ccccc2F)cc1	none
CCOc1ccccc1CNc1ccc(O)cc1	RBX1-CUL1 inh 46
CC1CCN(S(=O)(=O)Cc2cccc(Cl)c2)CC1	none
CN(C)c1nc(SCC(N)=O)nc(N(C)C)n1	none
COc1ccc(N(CC(=O)NCCSC2CCCCC2)S(C)(=O)=O)cc1OC	none
CN(C)c1ccc(/C=C/C2=NC(=O)NC(=O)C2)cc1	none
C#CCNC(=O)C[n+]1c2ccccc2n2nc3c(cc21)c1cccc2cccc3c21	none
COc1ccc(S(=O)(=O)N(CC(=O)N2CCCCCC2)c2ccc(C)cc2)cc1	none
Cc1cc(=O)oc2cc(NC(=O)[C@H]3O[C@@H]4OC(C)(C)O[C@@H]4[C@H]4OC(C)(C)O[C@H]43)ccc12	none
O=C(N/N=C/c1ccccc1O)c1ccc(Nc2nc(-c3ccccc3)cs2)cc1	none
O=C(NC1CCCC1)c1cc(Br)cc(Br)c1I	none
COc1cccc(Cn2nnc3c2C(=O)c2ccccc2C3=O)c1	none
CC1=NOC(=O)/C1=C\c1cccs1	none
CCOc1ccc(/C=C2/C(=O)NN(c3ccc(Cl)cc3)C2=O)cc1OC	none
O=C(CSc1ccccc1)Nc1nc(-c2ccc(C3CCCCC3)cc2)cs1	none
Cc1nc(SCCN2CCOCC2)cc(-c2ccccc2)n1	none
Cc1ccccc1CS(=O)(=O)N1CCOCC1	none
OCCNCc1ccc(-c2ccc(Br)cc2Cl)o1	none
CCN(Cc1cnn(C)c1)C(=O)c1cn(Cc2ccccc2F)nn1	none
COc1ccc(-c2ccc(/C=C(/C#N)S(=O)(=O)c3ccccc3)o2)cc1	RBX1-CUL1 inh 29
Cc1ccc(N2C(=O)/C(=C/c3ccc(C(=O)O)cc3)SC2=S)cc1C	none
CCN(CC)c1ccc2c(Cl)c(C3CCCCC3)c(=O)oc2c1	none
CCc1cccc2c(/C=C3/C(=O)NC(=S)N(CC)C3=O)cn(CCOc3ccccc3Cl)c12	none
Cc1ccc(N2CC(C(=O)NCC(C)C)CC2=O)c(C)c1 (stereo not given)	none
Nn1c(=S)[nH]nc(/C=C/c2ccco2)c1=O	RBX1-CUL1 inh 95.9
COc1ccc(S(=O)(=O)Nc2ccc(-c3cn4ccsc4n3)cc2)cc1	RBX1-CUL1 inh 96.7
c1ccc2oc(SCCCCCCSc3nc4ccccc4o3)nc2c1	none
CSC1=NC(=O)C(C(c2cccc3ccccc23)C2C(=O)N=C(SC)N(c3ccccc3)C2=O)C(=O)N1c1ccccc1 (stereo not given)	none
COc1cc(NC(C)=O)c(-c2c(NC(C)=O)cc(OC)c(OC)c2OC)c(OC)c1OC	none
COc1ccc2c(c1)C=C1C(=CC(=Nc3ccc(Br)cc3)CC1(C)C)O2	RBX1-CUL1 inh 54
C#CCOc1ccc(/C=C2/C(=O)N(c3ccc(C)cc3)N=C2C)cc1OCC	none
Cc1ccccc1/C=C/C(=O)C1C=C(Br)C=C(Br)C(=O)C1=O (stereo not given)	RBX1-CUL1 inh 54
